One test addresses T1, POU2 (OCT2 POU domain) (human, UniProt P09086 175-386).
T1 sequence: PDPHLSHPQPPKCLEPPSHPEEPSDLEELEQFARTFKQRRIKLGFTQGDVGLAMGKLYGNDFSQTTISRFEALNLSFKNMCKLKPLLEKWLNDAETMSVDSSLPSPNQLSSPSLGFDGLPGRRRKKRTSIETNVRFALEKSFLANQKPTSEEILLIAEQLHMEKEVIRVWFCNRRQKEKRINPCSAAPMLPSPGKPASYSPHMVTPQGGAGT
Put plainly: EMSA-SELEX-seq; no BOB1; 20 mM Tris-HCl pH 7.6, 140 mM NaCl, 10% glycerol, 0.5 mM EDTA, 0.05% Triton X-100, 0.1 mg/mL BSA, 0.1 mg/mL poly(dI-dC), 5 mM DTT, room temperature, 20 min; high values mean tight binding. The note with it: protein: recombinant; dsDNA, one strand shown. The method, boiled down:
(§1)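 Binding preference is reported as the percentage of sequenced 8-mers that match a motif pattern. Tagged POU-domain proteins were made in E. coli BL21, purified under denaturing conditions and renatured. A 30 ng portion was combined with 300 ng of a PCR-amplified double-stranded random 35-nt library, with or without 28 ng coactivator protein, in 20 μL Tris–HCl pH 7.6 binding buffer for 20 min at RT. Complex bands were excised from native 6% PAGE, eluted and PCR-amplified over four rounds before Illumina sequencing.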
In the case of ACATAAAA, the binding signal is 0.114 % of ANNNNAAN 8-mers.

AAATTAAG: the binding signal was 0.342 % of ANNNNAAN 8-mers.

For the sequence ATTTGAAG, the binding signal was 0.0604 % of ANNNNAAN 8-mers.

With AAACGAAC, the binding signal is 0.0293 % of ANNNNAAN 8-mers.

AGAGTAAG: the binding signal is 0.0466 % of ANNNNAAN 8-mers.

Regarding ATTATAAG, the binding signal was 0.163 % of ANNNNAAN 8-mers.

Regarding ACCCTAAA, the binding signal was 0.0173 % of ANNNNAAN 8-mers.

On to ATGAGAAA, for which the binding signal was 0.0765 % of ANNNNAAN 8-mers.

Regarding ACTCTAAA, the binding signal was 0.0299 % of ANNNNAAN 8-mers.

Take ACGATAAG: the binding signal is 0.0311 % of ANNNNAAN 8-mers.

On to AGTAGAAT, for which the binding signal is 0.0892 % of ANNNNAAN 8-mers.

For AACACAAA, the binding signal was 0.0443 % of ANNNNAAN 8-mers.

Turning to ATAATAAA, the binding signal is 0.251 % of ANNNNAAN 8-mers.

As for AAAGCAAA, the binding signal is 0.0754 % of ANNNNAAN 8-mers.

Consider ACACCAAA, for which the binding signal is 0.0184 % of ANNNNAAN 8-mers.

With ACTCTAAT, the binding signal was 0.0604 % of ANNNNAAN 8-mers.

Turning to AGCCTAAC, the binding signal was 0.0144 % of ANNNNAAN 8-mers.

For the sequence AGGATAAA, the binding signal was 0.0834 % of ANNNNAAN 8-mers.

Regarding ACGTTAAC, the binding signal is 0.0316 % of ANNNNAAN 8-mers.

As for AACGAAAG, the binding signal was 0.0328 % of ANNNNAAN 8-mers.

As to AATCCAAC, the binding signal was 0.0288 % of ANNNNAAN 8-mers.

Regarding AGACGAAT, the binding signal is 0.0581 % of ANNNNAAN 8-mers.

On to AATTAAAA, for which the binding signal was 0.399 % of ANNNNAAN 8-mers.

With ACTGTAAT, the binding signal is 0.0788 % of ANNNNAAN 8-mers.

For the sequence AACCGAAG, the binding signal is 0.0201 % of ANNNNAAN 8-mers.

As to AAGTGAAA, the binding signal is 0.0587 % of ANNNNAAN 8-mers.

Turning to ACCCGAAA, the binding signal was 0.019 % of ANNNNAAN 8-mers.

In the case of AAAGTAAG, the binding signal is 0.0685 % of ANNNNAAN 8-mers.

On to AGCCAAAC, for which the binding signal was 0.0196 % of ANNNNAAN 8-mers.

On to ACCAGAAG, for which the binding signal was 0.0167 % of ANNNNAAN 8-mers.

On to AGCAAAAG, for which the binding signal is 0.0322 % of ANNNNAAN 8-mers.

As to AAGGCAAA, the binding signal was 0.117 % of ANNNNAAN 8-mers.

In the case of AAGCTAAC, the binding signal is 0.0178 % of ANNNNAAN 8-mers.

In the case of AAGAGAAC, the binding signal was 0.0391 % of ANNNNAAN 8-mers.

For the sequence AGGCAAAA, the binding signal was 0.136 % of ANNNNAAN 8-mers.

Regarding AGGAAAAT, the binding signal is 0.2 % of ANNNNAAN 8-mers.

As for ACTGCAAA, the binding signal is 0.0397 % of ANNNNAAN 8-mers.

In the case of ACAGTAAT, the binding signal was 0.0725 % of ANNNNAAN 8-mers.

With AGCGTAAT, the binding signal is 0.0748 % of ANNNNAAN 8-mers.

For a further test, the target named is POU1 (OCT1 POU domain);BOB1 (OBF1, OCA-B) (human;human, UniProt P14859;Q16633 260-458;1-256, |). The test is described as follows: EMSA-SELEX-seq; with BOB1 (ternary complex band); 20 mM Tris-HCl pH 7.6, 140 mM NaCl, 10% glycerol, 0.5 mM EDTA, 0.05% Triton X-100, 0.1 mg/mL BSA, 0.1 mg/mL poly(dI-dC), 5 mM DTT, room temperature, 20 min; high values mean tight binding. The note with it: protein: recombinant;recombinant; copies: 1;1; dsDNA, one strand shown. The method, boiled down: as §1
Consider ACATAAAA, for which the binding signal is 0.073 % of ANNNNAAN 8-mers.

For the sequence AAATTAAG, the binding signal is 0.238 % of ANNNNAAN 8-mers.

Consider ATTTGAAG, for which the binding signal is 0.0909 % of ANNNNAAN 8-mers.

Take AAACGAAC: the binding signal was 0.0437 % of ANNNNAAN 8-mers.

In the case of AGAGTAAG, the binding signal is 0.039 % of ANNNNAAN 8-mers.

For ATTATAAG, the binding signal was 0.0843 % of ANNNNAAN 8-mers.

For the sequence ACCCTAAA, the binding signal was 0.0137 % of ANNNNAAN 8-mers.

Turning to ATGAGAAA, the binding signal was 0.0738 % of ANNNNAAN 8-mers.

Regarding ACTCTAAA, the binding signal was 0.0285 % of ANNNNAAN 8-mers.

Regarding ACGATAAG, the binding signal is 0.0215 % of ANNNNAAN 8-mers.

Turning to AGTAGAAT, the binding signal is 0.0578 % of ANNNNAAN 8-mers.

Turning to AACACAAA, the binding signal is 0.0648 % of ANNNNAAN 8-mers.

With ATAATAAA, the binding signal is 0.117 % of ANNNNAAN 8-mers.

For AAAGCAAA, the binding signal is 0.179 % of ANNNNAAN 8-mers.

For the sequence ACACCAAA, the binding signal is 0.0121 % of ANNNNAAN 8-mers.

On to ACTCTAAT, for which the binding signal was 0.0316 % of ANNNNAAN 8-mers.

For the sequence AGCCTAAC, the binding signal is 0.0109 % of ANNNNAAN 8-mers.

Consider AGGATAAA, for which the binding signal was 0.0609 % of ANNNNAAN 8-mers.

As for ACGTTAAC, the binding signal was 0.0234 % of ANNNNAAN 8-mers.

On to AACGAAAG, for which the binding signal is 0.0328 % of ANNNNAAN 8-mers.

Take AATCCAAC: the binding signal was 0.016 % of ANNNNAAN 8-mers.

As to AGACGAAT, the binding signal is 0.0418 % of ANNNNAAN 8-mers.

As for AATTAAAA, the binding signal was 0.156 % of ANNNNAAN 8-mers.

For the sequence ACTGTAAT, the binding signal was 0.0464 % of ANNNNAAN 8-mers.

AACCGAAG: the binding signal was 0.0168 % of ANNNNAAN 8-mers.

AAGTGAAA: the binding signal is 0.0788 % of ANNNNAAN 8-mers.

Turning to ACCCGAAA, the binding signal was 0.0168 % of ANNNNAAN 8-mers.

Consider AAAGTAAG, for which the binding signal is 0.0851 % of ANNNNAAN 8-mers.

For AGCCAAAC, the binding signal was 0.0261 % of ANNNNAAN 8-mers.

ACCAGAAG: the binding signal was 0.018 % of ANNNNAAN 8-mers.

For the sequence AGCAAAAG, the binding signal was 0.062 % of ANNNNAAN 8-mers.

Turning to AAGGCAAA, the binding signal is 0.443 % of ANNNNAAN 8-mers.

As to AAGCTAAC, the binding signal is 0.0191 % of ANNNNAAN 8-mers.

Turning to AAGAGAAC, the binding signal is 0.0285 % of ANNNNAAN 8-mers.

As to AGGCAAAA, the binding signal was 0.454 % of ANNNNAAN 8-mers.

As to AGGAAAAT, the binding signal was 0.507 % of ANNNNAAN 8-mers.

With ACTGCAAA, the binding signal was 0.0535 % of ANNNNAAN 8-mers.

For the sequence ACAGTAAT, the binding signal was 0.0406 % of ANNNNAAN 8-mers.

Take AGCGTAAT: the binding signal is 0.0382 % of ANNNNAAN 8-mers.

In the next test the target is T2, POU2 (OCT2 POU domain);BOB1 (OBF1, OCA-B) (human;human, UniProt P09086;Q16633 175-386;1-256, |).
T2 sequence 1: T1 sequence
T2 sequence 2: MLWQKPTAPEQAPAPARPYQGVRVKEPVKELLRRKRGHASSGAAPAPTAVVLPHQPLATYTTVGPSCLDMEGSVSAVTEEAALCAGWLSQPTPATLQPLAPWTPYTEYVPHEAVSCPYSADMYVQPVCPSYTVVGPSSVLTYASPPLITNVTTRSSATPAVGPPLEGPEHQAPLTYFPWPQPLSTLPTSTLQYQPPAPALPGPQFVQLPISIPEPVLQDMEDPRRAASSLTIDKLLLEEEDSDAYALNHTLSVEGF
The test is described as above. To be noted: protein: recombinant;recombinant; copies: 1;1; dsDNA, one strand shown. Summed up:
as §1
Consider ACATAAAA, for which the binding signal is 0.0925 % of ANNNNAAN 8-mers.

For the sequence AAATTAAG, the binding signal was 0.319 % of ANNNNAAN 8-mers.

In the case of ATTTGAAG, the binding signal was 0.0545 % of ANNNNAAN 8-mers.

On to AAACGAAC, for which the binding signal was 0.0355 % of ANNNNAAN 8-mers.

As for AGAGTAAG, the binding signal is 0.0297 % of ANNNNAAN 8-mers.

For ATTATAAG, the binding signal is 0.0966 % of ANNNNAAN 8-mers.

ACCCTAAA: the binding signal was 0.0107 % of ANNNNAAN 8-mers.

As for ATGAGAAA, the binding signal was 0.0792 % of ANNNNAAN 8-mers.

For the sequence ACTCTAAA, the binding signal is 0.0248 % of ANNNNAAN 8-mers.

In the case of ACGATAAG, the binding signal was 0.0314 % of ANNNNAAN 8-mers.

On to AGTAGAAT, for which the binding signal was 0.0826 % of ANNNNAAN 8-mers.

Take AACACAAA: the binding signal was 0.0438 % of ANNNNAAN 8-mers.

ATAATAAA: the binding signal was 0.0999 % of ANNNNAAN 8-mers.

With AAAGCAAA, the binding signal is 0.0908 % of ANNNNAAN 8-mers.

Consider ACACCAAA, for which the binding signal is 0.0149 % of ANNNNAAN 8-mers.

Turning to ACTCTAAT, the binding signal was 0.0405 % of ANNNNAAN 8-mers.

For AGCCTAAC, the binding signal was 0.0157 % of ANNNNAAN 8-mers.

For the sequence AGGATAAA, the binding signal was 0.0718 % of ANNNNAAN 8-mers.

For ACGTTAAC, the binding signal was 0.0289 % of ANNNNAAN 8-mers.

As to AACGAAAG, the binding signal is 0.0264 % of ANNNNAAN 8-mers.

With AATCCAAC, the binding signal was 0.0223 % of ANNNNAAN 8-mers.

As to AGACGAAT, the binding signal is 0.0479 % of ANNNNAAN 8-mers.

For the sequence AATTAAAA, the binding signal was 0.151 % of ANNNNAAN 8-mers.

ACTGTAAT: the binding signal was 0.0504 % of ANNNNAAN 8-mers.

Take AACCGAAG: the binding signal was 0.014 % of ANNNNAAN 8-mers.

On to AAGTGAAA, for which the binding signal was 0.0627 % of ANNNNAAN 8-mers.

For ACCCGAAA, the binding signal is 0.014 % of ANNNNAAN 8-mers.

Turning to AAAGTAAG, the binding signal was 0.0834 % of ANNNNAAN 8-mers.

For the sequence AGCCAAAC, the binding signal is 0.0182 % of ANNNNAAN 8-mers.

Consider ACCAGAAG, for which the binding signal was 0.0215 % of ANNNNAAN 8-mers.

On to AGCAAAAG, for which the binding signal was 0.0429 % of ANNNNAAN 8-mers.

With AAGGCAAA, the binding signal was 0.278 % of ANNNNAAN 8-mers.

AAGCTAAC: the binding signal was 0.0215 % of ANNNNAAN 8-mers.

With AAGAGAAC, the binding signal is 0.0289 % of ANNNNAAN 8-mers.

AGGCAAAA: the binding signal was 0.204 % of ANNNNAAN 8-mers.

AGGAAAAT: the binding signal is 0.347 % of ANNNNAAN 8-mers.

On to ACTGCAAA, for which the binding signal is 0.0264 % of ANNNNAAN 8-mers.

For the sequence ACAGTAAT, the binding signal was 0.0553 % of ANNNNAAN 8-mers.

Regarding AGCGTAAT, the binding signal was 0.0611 % of ANNNNAAN 8-mers.

The values are drawn from PMC10812921, “Transcriptional Coactivator BOB1 (OBF1, OCA-B) Modulates the Specificity of DNA Recognition by the POU-Domain Factors OCT1 and OCT2 in a Monomeric Configuration”.
